PubChem BioAssay (NCATS)
Results filed as inconclusive are left out. Entries that show only a call come without a potency. The source made the active and inactive calls. The call rests on the fitted dose curve; in most records, active means well fitted inhibition curve with a large enough effect; inconclusive means small, poorly fitted or top-dose-only effect; inactive means flat fitted curve, though single readings scatter.

Test system: Zika virus NS2B-NS3 protease
Test: Primary screen GU AMC qHTS for Zika virus inhibitors (AID 1347154); further: nearly all actives have a fitted effect of over 70% in size
Conditions: Zika NS2B-NS3 unlinked protease, AMC fluorogenic substrate; series mostly up to 54.1 µM
Procedure, shortened: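 Unlinked Zika NS2B hydrophilic domain/NS3 protease domain noncovalent complex (25 nM final) in 10 mM Tris-HCl pH 8.0, 0.01% Tween 20, with AMC peptide substrate. Fluorescence (ex 340, em 450 nm) change over 15 min, room temperature; percent inhibition fitted to 4-parameter Hill equation.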

Row | Structure (SMILES) | Potency
1 | Nc1ccc(S(=O)(=O)c2ccc(N)cc2)cc1 | inactive
2 | O=C(O)C(S)C(S)C(=O)O (stereo not given) | inactive
3 | CCC(C)(CN(C)C)OC(=O)c1ccccc1 (stereo not given) | inactive
4 | CCCNC(C)C(=O)Nc1c(C)csc1C(=O)OC (stereo not given) | inactive
5 | O=C(O)c1cc(=O)c2ccccc2o1 | inactive
6 | Cc1c(N(C)C)c(=O)n(-c2ccccc2)n1C | inactive
7 | CN1CC(=O)NC1=N | inactive
8 | CCN(CC)S(=O)(=O)c1ccc(C(=O)O)cc1 | inactive
9 | CCCCCOC(=O)Nc1nc(=O)n([C@@H]2O[C@H](C)[C@@H](O)[C@H]2O)cc1F | inactive
10 | O=C(/C=C/c1ccccc1)OCc1ccccc1 | inactive
